Data reported in PubChem BioAssay AID1159580 (chemical genetic matrix, 2015).
Among all 5,500 compounds or so, about 2,000 (36%) were called active. Another 18% or so got no clear call; they are omitted. Rule as the data show it: active = normalized growth mostly below about 0.91 (no sharp cut-off); inconclusive = no clear call, values can overlap the other calls; inactive = mostly above about 0.92. The list shows a part of the results.

Assay: chemical genetic growth profiling, strain panel (AID 1159580);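 also: tested at 20 µM; growth read once vehicle control cultures reached saturation at 30 °C; 1 = growth at the plate median or of vehicle wells; lower values mean less growth of the strain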
Settings: growth OD
[1] = S. cerevisiae deletion strains, locus YAL013W, strain DEP1, hits give low values
[2] = S. cerevisiae deletion strains, locus YBR229C, strain ROT2, hits give low values
[3] = S. cerevisiae deletion strains, locus YCL061C, strain MRC1, hits give low values
[4] = S. cerevisiae deletion strains, locus YDL101C, strain DUN1, hits give low values
[5] = S. cerevisiae deletion strains, locus YDR150W, strain NUM1, hits give low values
[6] = S. cerevisiae deletion strains, locus YEL061C, strain CIN8, hits give low values
[7] = S. cerevisiae deletion strains, locus YGR078C, strain PAC10, hits give low values
[8] = S. cerevisiae deletion strains, locus YHR030C, strain SLT2, hits give low values
[9] = S. cerevisiae deletion strains, locus YHR087W, strain rtc3, hits give low values
[10] = S. cerevisiae deletion strains, locus YJR043C, strain POL32, hits give low values
[11] = S. cerevisiae deletion strains, locus YJR075W, strain HOC1, hits give low values
[12] = S. cerevisiae deletion strains, locus YLR039C, strain RIC1, hits give low values
[13] = S. cerevisiae deletion strains, locus YLR058C, strain SHM2 (second series), hits give low values
[14] = S. cerevisiae deletion strains, locus YLR085C, strain ARP6, hits give low values
[15] = S. cerevisiae deletion strains, locus YLR262C, strain YPT6, hits give low values
[16] = S. cerevisiae deletion strains, locus YML094W, strain GIM5, hits give low values
[17] = S. cerevisiae deletion strains, locus YMR219W, strain ESC1, hits give low values
[18] = S. cerevisiae deletion strains, locus YMR263W, strain SAP30, hits give low values
[19] = S. cerevisiae deletion strains, locus YNL153C, strain GIM3, hits give low values
[20] = S. cerevisiae deletion strains, locus YNL298W, strain CLA4 (second series), hits give low values
[21] = S. cerevisiae deletion strains, locus YNL322C, strain KRE1, hits give low values
[22] = S. cerevisiae deletion strains, locus YNR030W, strain Alg12, hits give low values
[23] = S. cerevisiae deletion strains, locus YOL006C, strain TOP1, hits give low values
[24] = S. cerevisiae deletion strains, locus YPL055C, strain LGE1, hits give low values
[25] = S. cerevisiae deletion strains, locus YPL241C, strain CIN2, hits give low values
[26] = S. cerevisiae deletion strains, locus YPR135W, strain CTF4, hits give low values
[27] = S. cerevisiae strains, strain wild type, hits give low values

Measured: normalized growth

CSc1cccc(NC(=S)N=CN(C)C)c1
inactive: [1] 0.977 | [2] 1.01 | [3] 0.954 | [4] 0.944 | [5] 0.974 | [6] 0.997 | [7] 0.977 | [8] 0.882 | S. cerevisiae deletion strains, locus YJL187C, strain SWE1, hits give low values 0.988 | [10] 0.961 | [11] 1.05 | [13] 1.03 | [15] 0.932 | [16] 0.96 | [17] 1 | [18] 0.983 | S. cerevisiae deletion strains, locus YNL128W, strain TEP1, hits give low values 0.962 | [19] 0.963 | [21] 1 | [22] 0.958 | [24] 1.02 | [25] 0.898 | [26] 0.787 | [27] 0.933
active: [9] 1.12 [resistant] | [12] 0.73 | [14] 0.618 | [20] 0.798 | [23] 0.393

COc1ccc(CCNc2ccc(C(F)(F)F)cc2N)cc1OC
inactive: [1] 1 | [2] 0.998 | [3] 1 | [4] 0.974 | S. cerevisiae deletion strains, locus YDL134C, strain PPH21, hits give low values 1.02 | [5] 0.911 | [6] 1.02 | [7] 0.985 | [8] 0.903 | [9] 1.04 | [10] 0.996 | [11] 1.02 | [12] 0.988 | [13] 1.01 | [14] 0.961 | [15] 0.946 | [16] 0.972 | [17] 0.994 | [18] 0.918 | [19] 0.988 | [20] 0.966 | [21] 1.01 | [22] 0.974 | [23] 1.01 | [24] 0.893 | [25] 0.93 | [26] 0.842 | [27] 1.01

Cc1cc(Oc2ccc(C(F)(F)F)cc2NS(C)(=O)=O)cc(C)c1Cl
active: [8] 0.802 | S. cerevisiae deletion strains, locus YLR113W, strain HOG1, hits give low values 0.75 | S. cerevisiae deletion strains, locus YPL256C, strain CLN2, hits give low values 0.827
inactive: S. cerevisiae deletion strains, locus YAR019C, strain CDC15, hits give low values 0.992 | S. cerevisiae deletion strains, locus YBL105C, strain PKC1, hits give low values 0.988 | S. cerevisiae deletion strains, locus YBR135W, strain CKS1, hits give low values 0.995 | S. cerevisiae deletion strains, locus YBR136W, strain MEC1, hits give low values 0.991 | S. cerevisiae deletion strains, locus YBR160W, strain CDC28, hits give low values 0.988 | S. cerevisiae deletion strains, locus YDL017W, strain CDC7, hits give low values 0.982 | S. cerevisiae deletion strains, locus YDL028C, strain MPS1, hits give low values 0.998 | [4] 0.979 | S. cerevisiae deletion strains, locus YDL108W, strain KIN28, hits give low values 0.995 | S. cerevisiae deletion strains, locus YDL132W, strain cdc53, hits give low values 0.989 | S. cerevisiae deletion strains, locus YDL214C, strain PRR2, hits give low values 0.961 | S. cerevisiae deletion strains, locus YDR052C, strain DBF4, hits give low values 0.996 | S. cerevisiae deletion strains, locus YDR054C, strain cdc34, hits give low values 0.995 | S. cerevisiae deletion strains, locus YDR226W, strain ADK1, hits give low values 0.979 | S. cerevisiae deletion strains, locus YDR477W, strain SNF1, hits give low values 0.978 | S. cerevisiae deletion strains, locus YER123W, strain YCK3, hits give low values 0.95 | S. cerevisiae deletion strains, locus YER133W, strain GLC7, hits give low values 0.974 | S. cerevisiae deletion strains, locus YFL009W, strain cdc4, hits give low values 0.995 | S. cerevisiae deletion strains, locus YFL029C, strain CAK1, hits give low values 0.981 | S. cerevisiae deletion strains, locus YFR003C, strain YPI1, hits give low values 0.986 | S. cerevisiae deletion strains, locus YFR019W, strain FAB1, hits give low values 0.984 | S. cerevisiae deletion strains, locus YFR028C, strain CDC14, hits give low values 0.995 | S. cerevisiae deletion strains, locus YGR040W, strain KSS1, hits give low values 0.985 | S. cerevisiae deletion strains, locus YGR052W, strain FMP48, hits give low values 0.986 | S. cerevisiae deletion strains, locus YGR092W, strain DBF2, hits give low values 0.889 | S. cerevisiae deletion strains, locus YHR079C, strain IRE1, hits give low values 0.873 | S. cerevisiae deletion strains, locus YHR082C, strain KSP1, hits give low values 1.03 | S. cerevisiae deletion strains, locus YHR205W, strain SCH9, hits give low values 0.902 | S. cerevisiae deletion strains, locus YIL147C, strain SLN1, hits give low values 0.993 | S. cerevisiae deletion strains, locus YJL095W, strain BCK1, hits give low values 0.891 | S. cerevisiae deletion strains, locus YJL128C, strain PBS2, hits give low values 0.947 | S. cerevisiae deletion strains, locus YJL157C, strain FAR1, hits give low values 0.963 | S. cerevisiae deletion strains, locus YJR016C, strain ILV3, hits give low values 0.986 | S. cerevisiae deletion strains, locus YJR066W, strain TOR1 (second series), hits give low values 0.928 | S. cerevisiae deletion strains, locus YJR066W, strain TOR1, hits give low values 1.01 | S. cerevisiae deletion strains, locus YKL048C, strain ELM1, hits give low values 0.985 | S. cerevisiae deletion strains, locus YKL067W, strain YNK1, hits give low values 0.957 | S. cerevisiae deletion strains, locus YKL101W, strain HSL1, hits give low values 0.961 | S. cerevisiae deletion strains, locus YKL193C, strain SDS22, hits give low values 0.989 | S. cerevisiae deletion strains, locus YKL203C, strain TOR2, hits give low values 1.02 | S. cerevisiae deletion strains, locus YLR133W, strain CKI1, hits give low values 0.96 | S. cerevisiae deletion strains, locus YLR403W, strain SFP1, hits give low values 0.939 | S. cerevisiae deletion strains, locus YML070W, strain DAK1, hits give low values 0.931 | S. cerevisiae deletion strains, locus YMR001C, strain CDC5, hits give low values 0.989 | S. cerevisiae deletion strains, locus YMR205C, strain PFK2 (second series), hits give low values 0.972 | S. cerevisiae deletion strains, locus YMR277W, strain FCP1, hits give low values 0.991 | S. cerevisiae deletion strains, locus YNL006W, strain LST8, hits give low values 0.983 | S. cerevisiae deletion strains, locus YNL020C, strain ARK1, hits give low values 0.914 | S. cerevisiae deletion strains, locus YNL161W, strain CBK1, hits give low values 0.985 | S. cerevisiae deletion strains, locus YNL183C, strain NPR1, hits give low values 0.981 | S. cerevisiae deletion strains, locus YNL207W, strain RIO2, hits give low values 0.987 | S. cerevisiae deletion strains, locus YNL222W, strain SSU72, hits give low values 0.996 | S. cerevisiae deletion strains, locus YNL307C, strain MCK1 (second series), hits give low values 0.939 | S. cerevisiae deletion strains, locus YOL078W, strain AVO1, hits give low values 0.995 | S. cerevisiae deletion strains, locus YOL136C, strain PFK27, hits give low values 0.939 | S. cerevisiae deletion strains, locus YOR061W, strain CKA2, hits give low values 0.923 | S. cerevisiae deletion strains, locus YOR119C, strain RIO1, hits give low values 1.04 | S. cerevisiae deletion strains, locus YOR231W, strain MKK1, hits give low values 0.902 | S. cerevisiae deletion strains, locus YOR329C, strain SCD5, hits give low values 0.984 | S. cerevisiae deletion strains, locus YPL031C, strain PHO85, hits give low values 0.971 | S. cerevisiae deletion strains, locus YPL153C, strain RAD53, hits give low values 0.981 | S. cerevisiae deletion strains, locus YPL204W, strain HRR25, hits give low values 0.947 | S. cerevisiae deletion strains, locus YPL209C, strain IPL1, hits give low values 0.987 | S. cerevisiae deletion strains, locus YPR025C, strain CCL1, hits give low values 0.993 | S. cerevisiae deletion strains, locus YPR106W, strain ISR1, hits give low values 0.985 | S. cerevisiae deletion strains, locus YPR111W, strain DBF20, hits give low values 0.973 | S. cerevisiae deletion strains, strain NNK1, hits give low values 0.984 | S. cerevisiae deletion strains, strain TSCII, hits give low values 0.993
